# HTT cytoprotect: cytoprotection in Huntington HTT-Q103 PC12 cell model; Potency, µM (top dose mostly 56.4 µM), inactives show cytoprotection (ATP increase), usual class: activators; AID 1471; PC12 HTT-Q103 induced, cytoprotection, ATP luminescence, 40 h; actives 0.14% (n = 230,000); note: % of control where 0% means no effect; nearly all actives have a fitted effect of over 45% in size
#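 PC12 cells stably carrying ecdysone-inducible Htt exon 1 (Q103)–GFP were induced with 100 nM tebufenozide (final) alongside library compounds in a dose series. Cytoprotection was scored as retained ATP by ATPlite luminescence.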
# LMNA splice mod: changes lamin A minigene splicing in HeLa cells; HeLa LMNA splicing GFP/RFP minigene ratio, 48 h; Potency, µM (series often up to 46.1 µM), for inactives: at the highest dose ratio change, negative = inhibition, most hits filed as inhibitors; actives 0.01% (n = 200,000); active = well fitted inhibition curve with a large enough effect in the signal ratio, with a control signal flat, not every such curve was filed as active; inconclusive = small, poorly fitted or top-dose-only effect, or effect the other way, or a change in a side signal; the % refers to the signal ratio; note: % is set by controls: 0 for no effect and ±100 for the full control effect
#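 S3 HeLa stable clones carrying a lamin A-EGFP splicing minigene plus DsRed2 were seeded at 600 cells/well in Opti-MEM with 2% FBS, pin-dosed and incubated 48 h at 37°C. Acumen cytometry (488 nm) gave the GFP/RFP total-intensity ratio.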
# KinaseGlo FLuc: counter-screen: inhibitors of Kinase-Glo firefly luciferase; AID 1379; Kinase-Glo luciferase, ATP luminescence, 8 min; actives 0.28% (n = 200,000); Potency, µM (highest dose often 38.3 µM), for inactives: top-dose activity change, negative = inhibition, most hits filed as inhibitors; note: % is set by controls: 0 for no effect and ±100 for the full control effect; nearly all actives have a fitted effect of over 60% in size
#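 Substrate mix (final 50 mM imidazole pH 7.2, 50 mM KCl, 7 mM MgCl2, 10 uM ATP, 0.01% Tween 20, 0.05% BSA) plus pin-tool compound, then Kinase-Glo detection mix; 8 min ambient, luminescence read.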
# ALDH1A1 inh: blocks purified human ALDH1A1 activity; Purified ALDH1A1, NADH fluorescence, propionaldehyde substrate; Potency, µM (doses to about 75.3 µM), inactives show at the highest dose activity, negative = inhibition, hits mostly inhibitors; actives 7.3% (n = 220,000); active = well fitted inhibition curve with a large enough effect, not every such curve was filed as active; inconclusive = small, poorly fitted or top-dose-only effect, or another doubt; inactive = no such curve, though single readings can be large or run the other way;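 note: plate controls were no enzyme wells and a reference inhibitor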
# HPGD inh: inhibitors of human 15-hydroxyprostaglandin dehydrogenase (HPGD); actives 4.3% (n = 150,000); purified HPGD, NADH fluorescence kinetic, PGE2 substrate; P15428; Potency, µM, inactives show at the top dose activity change, negative = inhibition, most hits filed as inhibitors; active = well fitted inhibition curve with a large enough effect, not every such curve was filed as active; inconclusive = small, poorly fitted or top-dose-only effect, or another doubt; inactive = no such curve, though single readings can be large or run the other way; note: % is set by controls: 0 for no effect and ±100 for the full control effect
# Target sequence (P15428 whole entry, looked up): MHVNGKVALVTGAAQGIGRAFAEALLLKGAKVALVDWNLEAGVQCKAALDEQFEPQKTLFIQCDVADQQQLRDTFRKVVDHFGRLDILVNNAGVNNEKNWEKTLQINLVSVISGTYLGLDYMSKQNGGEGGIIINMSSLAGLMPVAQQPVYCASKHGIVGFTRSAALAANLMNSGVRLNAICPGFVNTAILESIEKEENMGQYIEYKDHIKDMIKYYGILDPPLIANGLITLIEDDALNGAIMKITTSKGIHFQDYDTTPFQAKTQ
#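 20 nM HPGD preincubated 15 min at room temperature with compound in 50 mM Tris-HCl pH 8, 0.01% Tween 20. Started with 1 mM NAD+ and 30 uM prostaglandin E2; NADH fluorescence (360/450 nm) read 5 times over 30-s intervals, last minus first.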
# HTT aggregate: mutant huntingtin aggregation inhibition; PC12 HttQ103-GFP aggregates, Acumen cytometry, 40 h; Potency, µM (series often up to 46.1 µM), for inactives: at the highest dose activity change, negative = inhibition, actives largely listed as inhibitors; actives 1.1% (n = 220,000); AID 1688; note: % is set by controls: 0 for no effect and ±100 for the full control effect; nearly all actives have a fitted effect of over 60% in size
#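 Read-out: GFP aggregate count by laser scanning cytometer (488 nm excitation, 500-530 nm emission, 1–25 µm objects >6 SD above background). Cells: PC12, inducible HTTex1-Q103-GFP, 100 nM tebufenozide; compounds titrated.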
# Numbers without * were called inactive; ? = inconclusive; nt = no result shown; [ ] = dose if it differs, or a comment. Shown are actives, neighbours in structure and some others; about 9% of the full set was active somewhere. Unless noted, calls come from the whole dose curve; as a rule, active = well fitted curve in the direction sought with a large enough effect; inconclusive = small, poorly fitted or top-dose-only effect, or another doubt; inactive = no such curve, though single readings can be large; an effect the other way counts as inactive or inconclusive. Potency is the fitted concentration of half-maximal effect.
SMILES,HTT cytoprotect,LMNA splice mod,KinaseGlo FLuc,ALDH1A1 inh,HPGD inh,HTT aggregate
Cc1ccc(S(=O)(=O)Nc2ccccc2C(=O)Nc2nc(-c3ccc(F)cc3)cs2)cc1,-44%[0.074 µM],?,3%,?,?,9%
C=CCSc1n[nH]c(-c2ccc(OCCCC)cc2)n1,-31%,?,1%,0%,16µM*,-29%
CCOC(=O)c1ccc(NC(=O)c2cnc(N3CCCC3)nc2C)cc1,nt,15%[46 µM],nt,nt,nt,nt
Cc1cccc(NC(=O)CSc2nc(NS(=O)(=O)c3ccccc3)cc(=O)[nH]2)c1,12%[10 µM],nt,0%,28µM*,nt,-6%[9.22 µM]
CCOC(=O)c1c(C)[nH]c(C(=O)N/N=C\c2ccccc2Cl)c1C,-16%[10 µM],?,-4%,-16%,-1%,31%
N/C(=N\OC(=O)c1ccc2ccccc2c1)c1ccccn1,-48%[10 µM],-7%[46 µM],11µM*,2%,nt,2%
CCN(C(=O)c1cc2cccc(OC)c2oc1=O)c1ccccc1,0%,0%,0%,-2%,22µM*,-1%
O=c1cc(-c2ccccc2O)oc2ccc3ccccc3c12,-104%[1.9 µM],nt,?,3%,-1%,nt
CCOC(=O)Cc1cc(=O)n2[nH]c(C)c(-c3ccc(OC)cc3)c2n1,-5%[1.9 µM],4%,3%,6%,-17%,-11%
Clc1ccc(CSc2snnc2-c2ccccc2)c(Cl)c1,-13%,13%,-9%,8%,?,20%
CN(CC(=O)N1CCCCCC1)S(=O)(=O)c1ccc(Br)s1,-9%,14%,-4%,?,22µM*,5%
O=C(CCN1CCCCCC1)c1ccccc1,4%[1.9 µM],-6%,-2%,6.3µM*,-8%,-18%
NC(=O)CSc1nc2sc(-c3ccccc3)cc2c(=O)n1N,-59%,8%,-5%,1%,?,9%
COc1ccc(C2=NN(c3nc(-c4ccccc4)c(CC(=O)O)s3)C(c3ccco3)C2)cc1 (configuration not stated),-4%[10 µM],10%,0%,?,?,23%
Fc1ccc(N2CCN(C(c3cccs3)c3nnnn3C3CCCC3)CC2)cc1 (configuration not stated),-6%,?,3%,0%,-18%,17%[9.22 µM]
CN(C)CC(O)COc1cccc(OCC(O)CN(C)C)c1 (configuration not stated),-4%,-4%,-1%,-3%,-9%,-3%
O=C(/C=C/c1ccccc1Cl)Nc1ccc(-c2nnc3n2CCCCC3)cc1,?,-5%,-2%,-4%,4µM*,-9%
COCCC(=O)N1CCCC(CCC(=O)NCc2ccc(F)c(F)c2)C1 (configuration not stated),43%[10 µM],-3%[46 µM],1%,2%,nt,13%[9.22 µM]
CC(=O)Nc1ccc(S(=O)(=O)NCCNc2ccccc2[N+](=O)[O-])cc1,-32%,nt,4%,4.5µM*,nt,9%
Cc1nn(-c2ccc(C(=O)O)cc2)c2c1C(=O)CC(C)(C)C2,24%[10 µM],nt,nt,nt,nt,9%[9.22 µM]
CNC(=O)c1sc2nc(-c3ccc(OC)cc3)cn2c1C,-65%,-6%,4%,-7%,-26%,?
COc1ccc(-n2cnc(N)c2C(=O)c2cccc([N+](=O)[O-])c2)cc1,10%[10 µM],?,-2%,-4%,-11%,8.9µM*
Cc1ccc(-c2c[n+](CC(=O)Nc3c(C)cccc3C)c3n2CCC3)cc1,2%[10 µM],nt,nt,nt,nt,-12%[9.22 µM]
O=C(C1=C(O)C(=O)N(c2ncccn2)C1c1cccc(Cl)c1)c1ccco1 (configuration not stated),13%,17%,-4%,18µM*,-13%,-23%
COc1ccc(OC)c(N(CC(=O)Nc2cccnc2)S(=O)(=O)c2ccccc2)c1,5%,0%,-1%,-8%,7.9µM*,10%
Cc1cccc(-c2noc(-c3ccccc3C(=O)NCC3CCCO3)n2)c1 (configuration not stated),-66%[0.074 µM],-2%,-5%,16µM*,-8%,-57%
